Source: ChEMBL document CHEMBL3988442, “University of Dundee, Small-Polar-MMV Screening Library” (2021)
In all, about 48,000 compounds went through this assay and about 13,000 (27%) showed an effect of 50% or more. The list shows a part of the results.

Each molecule was assayed on Wolbachia pipientis (assay: Anti-Wolbachia Cell-Based Screen). Details: 5 µM.
Type: functional
Set-up: scale not given: in the data most compounds retested in dose-response had high values

Row | Structure (SMILES) | Percent Effect [%]
1 | CN(Cc1cc(-c2ccncc2)no1)Cc1nccn1C | 1.044
2 | CN1C[C@@H](C(=O)N(C)C)[C@@]2(CCc3ccccc3C(=O)N2)C1.Cl | 136.2
3 | Cc1cc2cc(CNC3CCN(S(C)(=O)=O)CC3)oc2cc1C | -4.149
4 | COCc1ccc(CNC(=O)C2=NN(c3ccccc3)C(=O)CN2)cc1 | -5.383
5 | Cc1cn(CC(=O)NC2CCN(C(=O)C3CC3)CC2)c2ccccc12 | 4.79
6 | O=S(=O)(Cc1ccccc1)NCC1CCCN(Cc2cccs2)C1 (centres undefined) | -20.75
7 | N#Cc1ccc(S(=O)(=O)NC(=O)c2ccc3c(c2)COC3)cc1 | -13.21
8 | Cc1cc(F)ccc1CN1CCCC2(C1)OCCO2 | -1.552
9 | CN1CC[C@H]2CN(C(=O)c3csc(Cc4ccccc4)n3)C[C@H]21 | 0.1576
10 | O=C(COCC1CCCCO1)N1CCN(Cc2ccccc2F)C(=O)C1 (centres undefined) | -11.31
11 | Cc1ccc2c(c1)SCC(=O)N2CC(=O)N1CCCC1c1cc(C)no1 (centres undefined) | 3.294
12 | COc1cccc(OCCNS(C)(=O)=O)c1 | 78.58
13 | CC(C)n1cnc(C2CN(C)c3ccc(C(=O)NCC4CC4)cc32)n1 (centres undefined) | -10.28
14 | COc1ccc(OCc2noc(CN(C)C3CCS(=O)(=O)C3)n2)cc1 (centres undefined) | -8.185
15 | CC(=O)N1CCN(C(=O)CNc2ccc3ncsc3c2)CC1 | -9.479
16 | O=C(NCCNc1ncccn1)N1CC=C(c2ccccc2)CC1 | 13.59
17 | COc1ccc(Oc2ncccc2C(F)(F)F)cc1CN1CCCC1 | 21.25
18 | Cn1cc(C2CC3(CCN(C(=O)c4ccsc4)CC3)NC2=O)cn1 (centres undefined) | -8.602
19 | N#Cc1cccc(C(=O)N2C[C@H](CO)C[C@H](CN3CCCC3)C2)c1 | -1.985
20 | CC(=O)N1CCCC1c1nnn2cc(Nc3ccccc3)ccc12.O=C(O)C(F)(F)F (centres undefined) | -10.64
21 | CCOc1cccc2c1OCC(C(=O)NS(=O)(=O)c1cncc(Br)c1)=C2 | 125.8
22 | Cc1cc(CN2CCC(O)(Cn3ccc4ncccc43)CC2)c(C)s1 | 75.84
23 | O=C(C1CC(=O)N(c2n[nH]c3cc(Br)ccc23)C1)N1CCCC1 (centres undefined) | 93.67

Row | Structure (SMILES) | Percent Effect [%]
24 | CCN1CC(C(=O)NC(C)(C)CC)CC1=O (centres undefined) | -10.63
25 | O=C(c1cc2cccc(F)c2[nH]1)N1C[C@@H](O)[C@H](N2CCOCC2)C1 | 110.4
26 | C[C@@H]1C[C@@H]2CCN(C(=O)c3cnccn3)C[C@H]2O1 | -10.48
27 | CNC(=O)C1(Cc2cc(C(C)C)no2)CCN(Cc2ccccn2)C1 (centres undefined) | 108.3
28 | Cc1ccc(F)cc1NS(=O)(=O)c1cc2c(c(C(=O)O)c1)OCCO2 | 117.8
29 | O=C(O)CSc1nnc(-c2cn[nH]c2)n1-c1ccccc1Cl | -15.15
30 | CSc1ccccc1CC1CCCS(=O)(=O)C1 (centres undefined) | -14.28
31 | Cc1nc2ccc(-n3ncnc3[C@@H]3CCCN3S(C)(=O)=O)cc2s1 | -0.8415
32 | CN(CC1(CO)CCC1)C(=O)c1cc(COc2ccccc2F)[nH]n1 | 109.5
33 | CCc1[nH]c2c(CNC(=O)[C@@H]3CCCN3C)cc(C)cc2c1C | 16.75
34 | CC(C)Cc1cn(C2CCN(C(C)CC3CC3)CC2)nn1 (centres undefined) | 4.944
35 | Cc1noc(-c2ccc(N[C@H]3CCCCNC3=O)nc2)n1 | -0.1994
36 | Cn1ncc(NCc2cccc(COC(C)(C)C)c2)c(Cl)c1=O | -1.578
37 | Cn1cc(CN2C[C@H](N3CCOCC3)[C@@H]3OCCC[C@@H]32)cn1.O=C(O)C(F)(F)F.O=C(O)C(F)(F)F | 9.025
38 | CC(C)(CO)CCCNC(=O)NC1(c2ccccc2F)CC1 | 114.3
39 | COc1ccccc1CN1CC[C@H]2[C@@H](C1)[C@H](c1ccsc1)CN2C(C)=O | 109
40 | O=C(CCC1CC1)N1C[C@@H](CN2CCCC2)[C@@H](CO)C1 | -10.86
41 | O=C(O)C(F)(F)F.O=C(O)C(F)(F)F.c1cncc(-c2ccc3c(c2)CCC32CCN(Cc3nccs3)CC2)c1 | 11.05
42 | CNS(=O)(=O)Cc1ccc(CNc2ccc(C#N)cn2)cc1 | 0.03552
43 | Cc1nn(C)cc1-c1ccnc(N2CCN(c3cnccn3)CC2)n1 | 17.52
44 | CN(Cc1ccsc1)C(=O)c1cccc(NS(C)(=O)=O)c1 | 8.391
45 | Cc1cnc2n(c1=O)C(CC(=O)NCc1cc(-c3cccs3)on1)CS2 (centres undefined) | -18.75
46 | Cc1noc(C)c1CN1CCc2ncnc(-c3ccncc3)c2CC1.O=C(O)C(F)(F)F.O=C(O)C(F)(F)F | 90.01

Row | Structure (SMILES) | Percent Effect [%]
47 | Cc1cc(-c2cc(N)c(=O)n(CC(=O)N3CCCC(C)C3)n2)c(C)o1 (centres undefined) | 135.5
48 | O=C(C1CCCCO1)N1CCc2ncnc(NCc3ccon3)c2CC1 (centres undefined) | -8.792
49 | Cc1cc(CNC(=O)c2ccno2)c(C)o1 | 94.7
50 | CCOc1ccc(CC(=O)N2CCCC2c2cc(C)on2)cc1 (centres undefined) | 5.942
51 | COc1cc(/C=C/c2ncc(C(=O)O)s2)cc(OC)c1 | 4.44
52 | Cn1cc(C(=O)NCc2cn3c(n2)CN(CC2CCOCC2)CC3)cn1.O=C(O)C(F)(F)F | -7.416
53 | COCCN1CCC2(CCCN(C(=O)c3cnoc3C)C2)C1=O (centres undefined) | 5.935
54 | CN(C)CC(=O)NC1CC(C)(C)Cc2nc(C(C)(C)C)ncc21 (centres undefined) | 106.4
55 | OC1(CN2CCCC2)COCCN(c2cc(C(F)(F)F)ccn2)C1 (centres undefined) | 99.83
56 | O=C(CCc1ccccn1)N1CCCC(n2cncn2)C1 (centres undefined) | 108
57 | NC(=O)C1CCN(C(=O)c2ccccc2OCc2ccccc2Cl)CC1 | 5.008
58 | CCS(=O)(=O)N1CCOC2(CCCN(c3ccccn3)C2)C1.O=C(O)C(F)(F)F (centres undefined) | -10.79
59 | CN1C[C@@H]2CN(C(=O)C3CCOC3)C[C@@H]2C1=O (some centres undefined) | 0.8988
60 | Cc1noc(C)c1CC(=O)NCC(CC(C)C)N1CCOCC1 (centres undefined) | -1.173
61 | Cc1cc(N2CCN(Cc3nccn3C)CC2)cc(C)n1 | -5.748
62 | O=c1[nH]c(NCc2cccc(-c3ccccc3)c2)nc2c1CCNC2 | -0.2023
63 | O=C(O)C(F)(F)F.O=C(c1ccnnc1)N1CCN2C[C@H](Oc3cccc(F)c3)C[C@H]2C1 | -26.48
64 | COCCC(=O)N1CCC2(CN(Cc3cccc(F)c3)C2)C1 | -10.24
65 | CN(CCN1CCN(c2ccccc2)CC1)C(=O)Nc1ccccn1 | -17.55
66 | Cn1ccc2cc(CC3COCCN(C(=O)c4cccnc4)C3)ccc21 (centres undefined) | 69.9
67 | O=C(CN1CCCS1(=O)=O)Nc1ccc(OC(F)F)cc1 | 5.702
68 | CS(=O)(=O)CCCNC1(c2ccc(Br)cc2)CCC1 | 1.327
69 | CCc1nc(CN(CC(N)=O)C(C)C)cs1 | -5.873
